From PubChem BioAssay (NCI)
This is part of a sample that, as a whole, favours compounds with a hit. Of some 83,000 tested, about 20% had one in any assay.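 Step 1: grow cells in 96-well plates. Step 2: add test compound at a single concentration. Step 3: incubate 48 h. Step 4: record percent growth.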 Active and inactive are the calls of the source. The calls were made as follows: active = growth percent below 10; inactive = the rest.

Experiments:
Test in all cases: NCI-60 one-dose screen, 48 h (100 = growth as untreated, 0 = no growth, -100 = all killed)
Details in all cases: 10 µM unless noted
[1] = system: NCI-H23 lung
[2] = system: NCI-H322M lung
[3] = system: HOP-62 NSCLC
[4] = system: NCI-H460 lung
[5] = system: HOP-92 NSCLC
[6] = system: NCI-H522 lung
[7] = system: A549/ATCC NSCLC
[8] = system: 786-0 renal
[9] = system: COLO 205 colon
[10] = system: DU-145 prostate
[11] = system: K-562 leukemia
[12] = system: MALME-3M melanoma
[13] = system: MDA-MB-231 breast
[14] = system: RXF 393 renal
[15] = system: SF-268 CNS
[16] = system: SF-295 CNS
[17] = system: SF-539 CNS
[18] = system: UACC-257 melanoma
[19] = system: M14 melanoma

Measured: growth

CN1c2ccccc2S(=O)(=O)n2c(SCC(=O)Nc3nc4ccc(F)cc4s3)nnc21
inactive: [1] 97.4% | [2] 93.1% | [3] 103% | [4] 103% | [5] 84.7% | [6] 72.2% | [7] 82.8% | [8] 112% | [9] 114% | [10] 125% | [11] 116% | [12] 98.8% | [13] 103% | [15] 105% | [16] 124% | [17] 108% | [18] 86.2% | [19] 100%
active: [14] -23.2%

Nc1c(Br)cc2c(c1Br)Cc1cc([N+](=O)[O-])ccc1-2
inactive: [1] 81.3% | [2] 98.4% | [3] 90.3% | [4] 83.2% | [5] 84.8% | [6] 97% | [7] 86.8% | [8] 109% | [9] 109% | [10] 124% | [11] 69.5% | [12] 67.3% | [13] 90.6% | [14] 115% | [15] 103% | [16] 117% | [17] 99.4% | [18] 93.5% | [19] 111%

CCN(CC)CCOc1ccc(Nc2ncc3cc(-c4c(Cl)cccc4Cl)c(=O)n(CCOC)c3n2)cc1
inactive: [2] 17.5% | [12] 10.6% | [16] 25.7% | [18] 12.9%
active: [1] -9.78% | [3] 6.51% | [4] 3.65% | [5] -18.7% | [6] -28.5% | [7] 0.456% | [8] 5.35% | [9] -40% | [10] -13.8% | [11] 5.78% | [13] -73.2% | [14] -64.4% | [15] -9.68% | [17] -75.7% | [19] -6.68%

CN(C)CCCNC(=O)c1cncnc1Nc1ccc2c(ccn2Cc2cccc(F)c2)c1
inactive: [1] 95.6% | [2] 98.6% | [3] 99.9% | [4] 95.5% | [5] 78.3% | [6] 98.2% | [7] 84.9% | [8] 79.5% | [10] 97.8% | [11] 37.5% | [12] 81.9% | [13] 67.6% | [14] 70.9% | [15] 85.6% | [16] 106% | [17] 83.7% | [18] 84.4% | [19] 107%

Oc1nc(NCc2ccccc2)sc1/C=C1\C=Nc2ncccc21
inactive: [1] 51.9% | [2] 61.9% | [3] 56.1% | [4] 81.9% | [5] 28.8% | [6] 35.2% | [7] 76.9% | [8] 62.8% | [9] 34.2% | [10] 56.5% | [11] 80.7% | [12] 129% | [13] 83.8% | [15] 52.3% | [16] 73.7% | [17] 23.3% | [18] 71.3% | [19] 80.1%
active: [14] -14.1%

O=C(Nc1cc(Cl)ccc1O)c1ccccc1Nc1ccnc(C(F)(F)F)c1
inactive: [2] 30.9% | [3] 16.6% | [5] 49.1% | [8] 57.9% | [9] 79.6% | [10] 23.8% | [13] 29.8% | [14] 25.7% | [15] 21.1% | [16] 46.3% | [17] 14.5% | [18] 26.8% | [19] 36%
active: [1] -5.07% | [4] 2.15% | [6] -6.22% | [11] 0.85% | [12] -0.18%

COc1ccc2c(c1)C(C)Cc1c(ncnc1-n1cnc3cc(C)ccc31)N2C (centres undefined)
inactive: [1] 30.4% | [2] 48.6% | [3] 28.4% | [6] 11.7% | [7] 13.6% | [8] 12.3% | [10] 10.2% | [12] 78.7% | [13] 28.9% | [14] 35.7% | [15] 26% | [17] 10.7% | [18] 47.3%
active: [4] 3.98% | [5] -2.48% | [9] -46.9% | [11] 7.68% | [16] 6.97% | [19] 8.87%

COc1ccc2c(O)c(/C=C3\N=Nc4ncccc43)oc2c1C[C@@H]1CCNC[C@H]1F
active: [1] -33.1% | [2] 3.89% | [3] -30.5% | [4] -51.2% | [6] -28.5% | [7] -24.1% | [8] -78.3% | [9] -71.9% | [10] -19.7% | [11] -26.4% | [12] -31.2% | [13] -40% | [14] -68.1% | [15] -31.1% | [16] 0.571% | [17] -48.2% | [19] -70.3%
inactive: [5] 98.7% | [18] 13.7%

COCCn1cc(-c2nc(-c3cc4cccnc4n3C)cs2)c2ccccc21
inactive: [1] 39.4% | [2] 41.6% | [3] 52.5% | [4] 19.9% | [5] 44.1% | [7] 28.9% | [8] 56.7% | [10] 66.8% | [11] 20% | [12] 70.7% | [13] 37.1% | [14] 70.7% | [15] 58.9% | [16] 36.5% | [17] 60.6% | [18] 49% | [19] 24.3%
active: [6] -6.38%

COc1ccc(CN2C(=O)OC(C)(COC(C)=O)C2=O)cc1 (centres undefined)
inactive: [1] 108% | [2] 99% | [3] 106% | [4] 111% | [5] 100% | [6] 91.4% | [7] 94.5% | [8] 106% | [9] 119% | [10] 107% | [11] 94.5% | [12] 102% | [13] 103% | [14] 105% | [15] 102% | [16] 99.7% | [17] 96% | [18] 100% | [19] 105%

O=C(CSc1nnnn1-c1ccccc1)Nc1ccc(Oc2ccccc2)cc1
inactive: [1] 101% | [2] 114% | [3] 95.6% | [4] 110% | [5] 75% | [6] 79.3% | [7] 101% | [8] 102% | [9] 110% | [10] 111% | [11] 120% | [12] 133% | [13] 94.2% | [14] 111% | [15] 101% | [16] 100% | [17] 111% | [18] 96.2% | [19] 111%

Cc1cc(Cl)nc(N2CCN(CCNc3ccnc4cc(Cl)ccc34)CC2)n1
inactive: [1] 27.2% | [2] 75.2% | [3] 68.2% | [4] 48.3% | [5] 27.9% | [6] 51.8% | [7] 58.2% | [8] 49.1% | [10] 66.6% | [11] 10.5% | [12] 41.8% | [13] 49.5% | [14] 61.5% | [15] 72.2% | [16] 36.4% | [17] 31.7% | [18] 13.5% | [19] 30.9%
active: [9] -50.1%

CC1(C)CC[C@]2(CO)CC[C@]3(C)[C@](O)([C@H](O)C[C@@H]4[C@@]5(C)CCCNC(C)(C)[C@@H]5CC[C@]43C)[C@@H]2C1
inactive: [1] 95% | [3] 101% | [4] 88.8% | [5] 94% | [6] 92.4% | [7] 85.2% | [8] 101% | [9] 44.2% | [10] 103% | [11] 10.3% | [12] 101% | [13] 102% | [14] 94.9% | [15] 98.9% | [16] 108% | [17] 97.9% | [18] 96.3% | [19] 96.1%

COc1cc(/C=C/C(=O)N2CCN(C(=O)c3cc(OC)c(OC)c(OC)c3)CC2)ccc1OCCCOc1cc2c(cc1OC)C(=O)N1CCC[C@H]1C=N2
inactive: [7] 12.7% | [8] 11.7%
active: [1] -13.6% | [2] -5.89% | [3] 9.35% | [4] 6.44% | [5] -37.1% | [6] -54.5% | [9] -63.4% | [10] 8.43% | [11] 1.04% | [12] -58.6% | [13] 9.01% | [14] -55.4% | [15] 2.8% | [16] -33.4% | [17] -32.3% | [18] -11.7% | [19] -80.2%

Nc1ccc(-c2ccncc2)cc1NC(=O)N1CCCC1
inactive: [1] 102% | [2] 92% | [3] 86.5% | [4] 100% | [5] 104% | [6] 57.4% | [7] 87.7% | [8] 96.8% | [9] 105% | [10] 105% | [11] 102% | [12] 69.9% | [13] 120% | [14] 100% | [15] 93.3% | [16] 103% | [17] 90.1% | [18] 59.7% | [19] 94.2%

COc1ccc(C(O)c2cc3c(N)c(C(=O)Nc4cccc5ccccc45)sc3nc2C)cc1 (centres undefined)
active: [6] 0% | [9] -34.3% | [10] 1.19% | [15] 9.53% | [17] 4.62%
inactive: [1] 23.3% | [2] 39.1% | [3] 25.6% | [5] 51% | [7] 11.6% | [8] 16.2% | [11] 12% | [12] 27.7% | [13] 13.6% | [14] 27% | [16] 12.9% | [18] 35.3% | [19] 15%
